PubChem BioAssay AID485275 (NMMLSC, 2010)
Out of some 330,000 compounds screened, about 1,400 (0.42%) were called active.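 The calls were made as follows: active = plate passing quality check with inhibition over a set limit, or well fluorescence over plate mean plus 4 SD; inactive = the rest.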 For the sample, actives were picked, then their nearest neighbours and some compounds at random.

Experiment: inhibitors of Candida efflux pumps in yeast, primary screen, S. cerevisiae, Nile Red, multiplex (AID 485275);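 also: Nile Red retained in pooled yeast measured as flow cytometry median fluorescence; 0% = buffer negative control and 100% = Enniatin B positive control; higher means more Nile Red kept so more efflux inhibition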
Details: S. cerevisiae Candida pump triplex, at 10 µM, hits give high values

inhibition, inactive:
CC1CC(C)CN(CCCNC(=O)Cn2ncc3c([nH]c4ccccc43)c2=O)C1 (stereo not given) 0.29%
CCOc1ccccc1C1NC(=O)NC(C)=C1C(=O)OCc1ccco1 (stereo not given) 0.02%
CCOC(=O)c1c(NC(=S)Nc2ccccc2)sc2c1CCN(C)C2 -0.02%
Cc1cccc(OCCC(=O)OCc2csc(CC(=O)Nc3ccccc3C)n2)c1 0.08%
O=C(NCCC1CCCCN1S(=O)(=O)c1cccs1)C(=O)Nc1ccc(F)cc1F (stereo not given) 0.02%
CC1CC(C)CN(C(=O)C2CC(=O)N(c3ccc(F)cc3)C2)C1 (stereo not given) -0.06%
O=C(NCCCCc1ccccc1)C1CC(c2ccc([N+](=O)[O-])cc2)=NO1 (stereo not given) 0.02%
Cc1ccccc1Nc1nc(-c2cccnc2)cs1 0.3%
COc1ccc(NC(=O)Cn2ncn3c(cc4ccccc43)c2=O)c(OC)c1OC 0.03%
COc1ccc(N(CC(=O)NCC2CCCO2)C(=O)CCC(=O)Nc2nccs2)c(OC)c1 (stereo not given) 0.02%
O=C(COC(=O)COc1cc(Cl)c(Cl)cc1Cl)NC1CC1 0.12%
CCOC(=O)N1CCN(S(=O)(=O)c2ccc(C(=O)Nc3ccc(F)cc3F)cc2)CC1 -0.12%
COc1ccc(CNc2ccc3c(c2)CCC3)cc1OC 0%
CCCN(CC(=O)Nc1ccccc1C)C(=O)c1ccc2[nH]c3c(c2c1)CC(C)CC3 (stereo not given) 0.26%
COc1cccc(CNS(=O)(=O)c2csc(C(N)=O)c2)c1 -0.01%
Cc1ccc(NC(=O)CSc2nnc(COc3ccccc3C)o2)cc1 -0.17%
COc1ccc(C2=NN(C(=O)c3ccccc3C(=O)O)C(c3ccccc3O)C2)cc1 (stereo not given) -0.05%
N#Cc1ccc(CN2CCN(CC(=O)Nc3ccccc3C(=O)NC3CC3)CC2)cc1 0.14%
O=C(c1cc(-c2ccco2)nc2ccccc12)N(Cc1nnc(-c2ccc(Cl)cc2)o1)C1CC1 0.11%
CC(=O)N1c2ccc(S(=O)(=O)N3CCC(C(=O)N4CCN(c5ccccc5)CC4)CC3)cc2CC1C (stereo not given) -0.03%
CCCCN1C(=O)/C(=C2/C=CC=CN2C)SC1=S 0.04%
CCCn1c(O)c(CN2CCCC(C)C2)c(C)c(C#N)c1=O (stereo not given) -0.15%
CC(=O)Nc1ccc(/C(C)=N/NC(=O)CN(c2ccccc2Br)S(C)(=O)=O)cc1 0.36%
CC1CCc2c(sc3c2C2=NS(=O)(=O)CCN2C=N3)C1 (stereo not given) 0.15%
COc1cc(Cl)c(C)cc1NC(=O)CSc1nnc(-c2cccnc2)n1Cc1ccco1 0.03%
CCN(C(=O)CSc1nnc(-c2ccc(OC(F)F)cc2)n1N)C1CCS(=O)(=O)C1 (stereo not given) 0.02%
COc1ccc2cc(C3=CC(=O)C[C@H](c4ccc5c(c4)OCO5)C3)ccc2c1 -0.01%
CCOC(=O)c1[nH]ncc1CN1CCCC(C(=O)c2ccc(OC)cc2C)C1 (stereo not given) 0.25%
Cc1ccc(CN2CCN(Cc3cccc(C)n3)CC2CCO)cc1 (stereo not given) -0.07%
O=C(CCc1c[nH]c2ccccc12)NCCOc1ccccc1 -0.08%
Cc1ccc(S(=O)(=O)N2CC(C)N(S(C)(=O)=O)C2)cc1 (stereo not given) -0.07%
COc1cc(OC)cc(-c2sc3ccc(OC)cc3c2-c2ccc3cc[nH]c3c2)c1 -0.09%
CC(C)Cn1c(N)c(C(=O)COC(=O)C2CCCN2C(=O)c2cccs2)c(=O)n(C)c1=O (stereo not given) 0.07%
Cc1csc(NC(=O)c2ccc(C)s2)n1 0.06%
Cc1ccc(C)c(NC(=O)c2ccc(OC(=O)c3ccco3)cc2)c1 0.04%
CCOC(=O)C1CCN(C(=O)CN2C(=O)NC(C)(c3ccc4cc(OC)ccc4c3)C2=O)CC1 (stereo not given) -0.03%
O=C1c2ccccc2[C@@H]2C[C@@H](O)[C@H](Nc3ccccc3Cl)CCN12 0.16%
COc1ccc(/C=C/C(=O)OCC(=O)Nc2cccc(Oc3ccccc3)c2)c(OC)c1 -0.02%
CN(CCNC(=O)c1cc2c(-c3ccccc3F)nn(C)c2s1)C1CCCCC1 0%
O=S(=O)(c1ccc2c(c1)OCCO2)N1CCc2ccccc21 0.34%
CCn1cc(C(=O)N2CC(C)CC(C)C2)c(=O)c2cc(S(=O)(=O)N3CCCC3)ccc21 (stereo not given) 0.08%
CSCCC(NC(=O)c1ccccc1)C(=O)N1CCCCCCC1 (stereo not given) 0.05%
CCCCC(NS(=O)(=O)c1ccc(C)cc1)C(=O)Oc1ccc2c3c(c(=O)oc2c1)CCC3 (stereo not given) 0.09%
CCn1ncc(C2=NOC(C(=O)Nc3ccccc3C(=O)OC)C2)c1C (stereo not given) -0.18%
CC(=O)N1CCN(CC(C)(C)NS(=O)(=O)c2ccc(C)cc2)CC1 0.16%
Cc1c(CCO)sc[n+]1CC(=O)OC12CC3CC(CC(C3)C1)C2 -0.46%
COc1ccccc1/C=N/N1CCN(Cc2ccccc2Cl)CC1 -0.11%
Cc1ccc(C(=O)Nc2ccccc2-c2ccccc2)cc1S(=O)(=O)Nc1ccccc1 0.01%
COc1ccc(C2/C(=C(/O)c3ccc4c(c3)CC(C)O4)C(=O)C(=O)N2Cc2ccncc2)cc1 (stereo not given) 0.59%
Cc1ccc(C(=O)O)cc1N1C(=O)CCCC1=O -0.14%
O=C(NCc1ccc2c(c1)OCO2)C(=O)NCC1OCCN1S(=O)(=O)c1ccc(F)cc1 (stereo not given) 0.25%
[2H]C(CCOS(N)(=O)=O)c1ccccc1 (stereo not given) -0.09%
CCOc1ccc(N2C(=O)CN(c3cccc4ccccc34)C2=S)cc1 -0.04%
CCCn1c2ccccc2c2cnn(CC(=O)NCCCN3CCCCC3CC)c(=O)c21 (stereo not given) 0.02%
COCC(C)NC(=O)c1ccc(-n2nc(C(F)(F)F)cc2-c2cccs2)cc1 (stereo not given) -0.07%
CC1(C(=O)NNC(=S)NCC2CCCO2)CC1(Cl)Cl (stereo not given) -0.05%
Cc1ccc(C(=O)Nc2ccn(C)n2)cc1 -0.02%
Cc1cc(-c2ccc(S(=O)(=O)N3CCc4ccccc4C3)s2)on1 -0.2%
O=C(N/N=C\c1cc2c(cc1Cl)OCO2)c1ccc(Br)s1 0.06%
COc1c(C(C)C)oc2cc3oc(=O)ccc3cc12 0%
O=C(COc1ccc(/C=N/NC(=O)c2ccc(O)cc2)cc1)Nc1ccc([N+](=O)[O-])cc1 -0.1%
COc1cccc(NC(=O)CN(C)C(=O)Cc2ccc(Cl)cc2Cl)c1 -0.07%
Brc1cnc2ccccc2c1N1CCCCC1 0.04%
O=C(NCc1ccc2c(c1)OCO2)c1cc(F)c(F)cc1Cl 0.18%
CN1CCN(Cc2c(C(=O)N3CCc4ccccc4C3)nc3ccc(Cl)cn23)CC1 0.16%
CN(C)c1nc2n(c(=O)n1)CCO2 0.06%
COc1cccc(OC)c1C(=O)Nc1sc2c(c1C(N)=O)CCCC2 -0.23%
Cn1c(N)c(C(=O)COC(=O)COc2ccc(Cl)cc2)c(=O)n(C)c1=O 0%
COc1ccc(C(=O)C2CCCN(Cc3ccc4nonc4c3)C2)c(C)c1 (stereo not given) 0.05%
CC(C)c1ccc(NC(=O)Cn2ncc3ccccc32)cc1 0.04%
COc1ccc(/C=C(\C#N)c2c[nH]c3ccccc23)cc1 0.35%

inhibition, active:
CN(c1ccccc1)c1ccc(/C=c2\s/c(=C(/C#N)C(=O)C(C)(C)C)n(Cc3ccco3)c2=O)cc1 7.32%
CCOc1ccc2nc(Cl)c(C3CC(c4ccccc4)=NN3C(=O)c3cccs3)cc2c1 (stereo not given) 0.46%
Cc1cc(C)cc(NC(=O)C(OC(=O)c2ccc(O)cc2)c2ccccc2)c1 (stereo not given) 0.91%
CC[n+]1cc(C)ccc1/C=C/c1ccc(N(C)C)cc1 5.98%
COc1ccc(C(=O)NC(=S)Nc2ccc(N3CCCC3)cc2)cc1OC 6.65%
CCOc1ccccc1/C=c1\sc2nc(-c3ccco3)nn2c1=O 3.16%
Cc1cc(C)c2[nH]c(=O)c(C(c3nnnn3Cc3ccc4c(c3)OCO4)N3CCCC3)cc2c1 (stereo not given) 1.06%
CCc1ccc(NC(=O)Cn2ncn3c(cc4ccccc43)c2=O)cc1 0.97%
CCCCN1C(=O)/C(=C/C=C2/C=Cc3ccccc3N2CC)SC1=S 1%
CC(/C=C/c1ccccc1)=N\NC(=O)C1CC1(C)c1ccccc1 (stereo not given) 2.26%
Cc1csc(NC(=O)c2ccc(-c3ccc(Cl)cc3Cl)o2)n1 16.6%
COc1ccc(C(=O)NC2CC(C)(C)Cc3c2cnn3-c2ccccc2)c(OC)c1 (stereo not given) 1.15%
O=C(Nc1ccc(NC(=O)c2cccs2)cc1)c1ccc2ccccc2c1 1.22%
COc1ccc(S(=O)(=O)N2CCOC2CNC(=O)C(=O)NCc2ccc(F)cc2)cc1 (stereo not given) 5.66%
Cc1ccc(Cn2c(C)nc3c(c2=O)c2nc4ccccc4nc2n3Cc2ccco2)cc1 0.94%
CN(C)S(=O)(=O)c1cc(C(=O)Nc2ccn(C)n2)c(Cl)cc1Cl 52.3%
CCOC(=O)CNC(=O)CSc1nnnn1-c1cc(C)ccc1C 0.92%
CCCc1nnc(SCC(=O)Nc2ccc(C(=O)OCC)cc2)o1 2.83%
Cc1cc(C(=O)Nc2ccc(C)c(S(=O)(=O)N3CCOCC3)c2)c2ccccc2n1 1.11%
